# NSD2 inh: blocks human NSD2 histone methyltransferase activity. AID 624260. NSD2-SET H3K36me1 DELFIA fluorescence, biochemical. inhibition, % at 12.5 µM. 44,000 tested, 0.07% active. O96028; in the data active means inhibition above about 54%, passing the limit was not always enough;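 further: inhibitors reduce the monomethyl H3K36 fluorescence signal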
# Starred values were filed as active, the others as inactive. The sample as a whole holds a higher share of hits than the screen did.
SMILES,NSD2 inh
C/C=C(\C)CC(/C=C(\C)C(O)C(C)/C=C(\C)C(O)C(C)/C=C/C(O)C/C=C/C(O)C(O)C(=O)O)C(=O)O (stereo not given),-12
N#Cc1ccccc1NC(=O)CN1CCC(C(N)=O)CC1,-5
O=C(/C=C/c1ccccc1)O[C@@H]1O[C@H](CO)[C@@H](O)[C@H](O)[C@H]1O,0
COc1ccc(/C=N/NC(=O)CCCCCCC(=O)NO)cc1OC,0
O=c1c(O[C@@H]2OC[C@H](O)[C@H](O)[C@H]2O)c(-c2ccc(O)c(O)c2)oc2cc(O)cc(O)c12,30
O=C(NO)c1ccc(C(=O)N/N=C/c2ccc(O)c(O)c2O)cc1,61*
O=C(CCc1ccc(O)cc1)c1ccc(O[C@@H]2O[C@H](CO)[C@H](O)[C@H](O)[C@H]2O)cc1O,15
O=C1c2ccc(O)cc2C(=O)c2ccc(O)cc21,-3
CC(C)=CCc1c(O[C@@H]2O[C@H](CO)[C@@H](O)[C@H](O)[C@H]2O)cc(O)c2c1O[C@H](c1ccc(O)cc1)CC2=O,70*
CN(CCO)c1ccc(/C=N/NC(=O)c2ccc(C(=O)NO)cc2)cc1,16
[N-]=[N+]=Nc1cccc(C(=O)N2CCC3(CC2)C(=O)NCN3c2ccccc2)c1,4
NC(=O)CN1C(=O)C(O)(C2CCc3ccccc3C2=O)c2ccccc21 (stereo not given),-7
C/C(=C\Cc1c(O[C@@H]2O[C@H](CO)[C@@H](O)[C@H](O)[C@H]2O)ccc2ccc(=O)oc12)CO,3
O=C(NO)c1ccc(C(=O)N/N=C/c2cccc(O)c2O)cc1,3
C[C@@H]1O[C@@H](O[C@@H]2[C@@H](O)[C@H](O[C@@H]3[C@@H](O)[C@@H](O)[C@H](O[C@H]4[C@H](OC(=O)[C@]56CCC(C)(C)C[C@H]5C5=CCC7[C@@]8(C)C[C@H](O)[C@H](O[C@@H]9O[C@H](C(=O)O)[C@@H](O)[C@H](O)[C@H]9O)[C@@](C)(CO)C8[C@H](O)C[C@@]7(C)[C@]5(C)C[C@H]6O)O[C@@H](CO)[C@@H]4O)O[C@H]3C)OC[C@H]2O)[C@H](O)[C@H](O)[C@H]1O (stereo not given in full),74*
CC1=CC(CC2(C)OC2COc2c3occc3cc3ccc(=O)oc23)OC1=O (stereo not given),-10
COc1cc(Br)cc(/C=N/NC(=O)CCCCC(=O)NO)c1O,4
COc1cc(/C=C/C(=O)O[C@@H]2C[C@@](O)(C(=O)O)C[C@@H](O)[C@@H]2O)ccc1O,12
O=C(CCCCC(=O)N/N=C/c1cccc(Oc2ccccc2)c1)NO,-1
O=C1c2ccccc2C2CC(c3cc(Cl)ccc3Cl)=NN12 (stereo not given),-1
O=C(NO)c1ccc(C(=O)N/N=C/c2ccc3ccccc3c2)cc1,62*
COc1ccc(-c2nn(CCC(=O)O)c3nc(C)cc(C)c23)c(OC)c1,-3
CCCc1nc(SCC(=O)c2ccccc2Cl)[nH]c(=O)c1C,-1
CN(C)c1nc(OC(C(F)(F)F)C(F)(F)F)nc(N(c2ccccc2)c2ccccc2)n1,-1
CCN(CC)c1ccc(/C=N/NC(=O)c2ccc(C(=O)NO)cc2)c(O)c1,11
SMILES,NSD2 inh
C=CCNC(=O)[C@@H]1[C@H]2C(=O)O[C@H](c3ccccc3)[C@H](c3ccccc3)N2[C@H](c2ccccc2OCCO)[C@@]12C(=O)Nc1ccc(C#CCC(C(=O)OC)C(=O)OC)cc12,16
O=C(O)c1c(O)cc(OC2OC(CO)C(O)C(O)C2O)cc1/C=C/c1ccccc1 (stereo not given),76*
c1ccc2c(c1)CCCc1cc(NCCN3CCOCC3)nnc1-2,3
O=C(NO)c1ccc(C(=O)N/N=C/c2ccc(F)cc2)cc1,4
O=C(N/N=C/c1cc(Br)cc(Br)c1O)c1ccccc1O,9
Cc1ccc(NCc2ccc(C(=O)Nc3ccccc3)cc2)cc1C,4
COc1ccc(C2Oc3c(OC)cc(CCCO)cc3C2CO)cc1OC1OC(CO)C(O)C(O)C1O (stereo not given),11
O=C(OCc1ccccc1O[C@@H]1O[C@H](CO)[C@@H](O)[C@H](O)[C@H]1O)c1c(O)cccc1O[C@@H]1O[C@H](CO)[C@@H](O)[C@H](O)[C@H]1O,3
O=C(O)/C=C/C(=O)N(Cc1ccccc1)Cc1ccccc1,4
CC(N=Cc1nc2ccccc2n1C)C12CC3CC(CC(C3)C1)C2 (stereo not given),-3
COc1c(-c2ccc(O)cc2)oc2cc(O)cc(O)c2c1=O,-2
CC1CC(=O)c2c(ccc3c2C(=O)c2cccc(O)c2C3O)C1 (stereo not given),10
O=S(=O)(c1ccc(Cl)cc1)N1CCN(CC(O)COc2ccc3ccccc3c2)CC1 (stereo not given),-2
COC(=O)c1ccc(C2C(Oc3ccc(OC)cc3)C(=O)N2Cc2ccc(F)cc2)cc1 (stereo not given),12
O=C(CCCCC(=O)N/N=C\c1ccc2c(c1)Cc1ccccc1-2)NO,-5
O=C(CCCCCC(=O)N/N=C/c1nccs1)NO,-1
CCCOc1ccc2oc(=O)c3c(c2c1)CCCN3C(=O)CN(C)c1ccc(C)cc1,3
COC(=O)C1=CO[C@@H](O[C@@H]2O[C@H](CO)[C@@H](O)[C@H](O)[C@H]2O)[C@@H]2[C@@H](C)[C@@H](O)[C@@H](OC(=O)/C=C/c3ccc(O)c(O)c3)[C@H]12,4
C=CC1CN(C(C)=O)CCC1CCC(=O)c1ccnc2ccccc12 (stereo not given),3
O=C1CC(c2ccccc2F)C2=C(CC(c3ccc(F)cc3)CC2=O)N1 (stereo not given),-28
COc1cc(C2Oc3c(OC)cc(CCCO)cc3C2CO)ccc1O[C@H]1O[C@H](C)[C@@H](O)[C@H](O)[C@@H]1O (stereo not given in full),59*
O=C(NCCCN1CCCC1=O)c1cc(-c2ccccn2)nc2ccc(Br)cc12,4

# Bioassay records: PubChem BioAssay, Broad Institute
